Laboratory results reported in the supplement of paper PMC6555819.

Experiments:
Test in all cases: PBM binding z-score (relative to random genomic background probes); higher = stronger binding; sequences stand for … in GC…GCGATTGACAGCGTAGAATGAAGG
[1] = test system: PPARg:RXRa DBDmut IVT, anti-RXR (DBD mutation: RXRa K156A/R161A, NR concentration 270 nM, RXRa partner concentration 90 nM)
In short: (§1)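 For binding z-scores, the reference was random background probes on custom Agilent 4×180K protein-binding microarrays. These arrays were incubated 1 h with ligand-free nuclear receptor dimers in PBS pH 7.4, 2% milk, 0.02% Triton X-100, 1 mM DTT, 0.2 mg/mL BSA and 0.4 mg/ml salmon testes DNA. Fluorescence was scanned after antibody detection of each partner (one per run) and regression-normalized.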

[2] = test system: PPARg:RXRa IVT, anti-PPARg (NR concentration 270 nM, RXRa partner concentration 90 nM)
In short: as §1

[3] = test system: PPARg DBDmut:RXRa IVT, anti-PPARg (DBD mutation: PPARg1 K132A/R137A, NR concentration 270 nM, RXRa partner concentration 90 nM)
In short: as §1

[4] = test system: PPARg DBDmut IVT, anti-PPARg (DBD mutation: PPARg1 K132A/R137A, NR concentration 270 nM)
In short: as §1

[5] = test system: PPARg homodimer (NR concentration 180 nM)
In short: as §1

[6] = test system: PXR:RXRa (NR concentration 270 nM, RXRa partner concentration 90 nM)
In short: as §1

[7] = test system: PXR homodimer (NR concentration 270 nM)
In short: as §1

[8] = test system: RARa:RXR (NR concentration 270 nM, RXRa partner concentration 90 nM)
In short: as §1

[9] = test system: RARa homodimer (NR concentration 270 nM)
In short: as §1

[10] = test system: RARb:RXRa (NR concentration 270 nM, RXRa partner concentration 90 nM)
In short: as §1

[11] = test system: RARb homodimer (NR concentration 270 nM)
In short: as §1

[12] = test system: RARg:RXRa (NR concentration 270 nM, RXRa partner concentration 90 nM)
In short: as §1

[13] = test system: RARg homodimer (NR concentration 270 nM)
In short: as §1

[14] = test system: RXRa DBDmut IVT, anti-RXR (DBD mutation: RXRa K156A/R161A, NR concentration 90 nM)
In short: as §1

[15] = test system: RXRa homodimer (NR concentration 180 nM)
In short: as §1

[16] = test system: THRa:RXRa (NR concentration 90 nM, RXRa partner concentration 90 nM)
In short: as §1

[17] = test system: THRa homodimer (NR concentration 90 nM)
In short: as §1

[18] = test system: VDR homodimer (NR concentration 270 nM)
In short: as §1

Sequence | PBM binding z-score [1] | PBM binding z-score [2] | PBM binding z-score [3] | PBM binding z-score [4] | PBM binding z-score [5] | PBM binding z-score [6] | PBM binding z-score [7] | PBM binding z-score [8] | PBM binding z-score [9] | PBM binding z-score [10] | PBM binding z-score [11] | PBM binding z-score [12] | PBM binding z-score [13] | PBM binding z-score [14] | PBM binding z-score [15] | PBM binding z-score [16] | PBM binding z-score [17] | PBM binding z-score [18]
TCAGACAGGTGAAAGTAACTCAGGTACGCAGTCG | 2.49 | 1 | 0.398 | 0.588 | 0.14 | 0.584 | 0.498 | 0.768 | 0.295 | 0.907 | 0.326 | 0.474 | 0.598 | 1.01 | 0.974 | 0.472 | -0.0578 | -0.0124
TCATATAGGTAAAGGTGCAAGTCGAACGATATGA | 3.53 | 3.68 | 0.688 | 1.15 | 0.555 | 0.241 | 0.116 | 0.949 | 0.796 | 0.566 | 0.0991 | 0.803 | 0.522 | 0.75 | 1.18 | 0.151 | -0.746 | 0.385
CGAACTAGGTCAGAAAAGGACAGTGAAGGATGAT | 6.88 | 7.14 | 2.3 | 1.47 | 1.15 | 1.17 | -0.473 | 1.08 | 0.026 | 3.16 | 2.62 | 2.78 | 3.84 | 0.166 | 0.978 | 3.91 | 0.0421 | -0.122
CTTACTGGGCCAAGGTCATTGATCAGTCAAAGCA | 6.43 | 6.49 | 1.83 | 1.71 | 2.67 | 3.89 | 1.48 | 4.38 | 0.236 | 3.38 | 3.49 | 4 | 3.2 | 2.11 | 3.65 | 3.43 | 2.31 | 3.76
AGTCAAAGTTCATCTAGGTTACGTAAGATATGCT | 1.81 | 4.48 | 1.59 | 1.1 | 2.63 | 5.66 | 10.7 | 4.25 | 1.94 | 4.99 | 4.3 | 5.85 | 6.39 | 4.52 | 5.4 | 3.45 | 0.553 | 6.02
TAGCCTCGGTCATGCGGGCCAGTATAGTGTCGGC | -0.364 | 0.336 | -0.318 | -0.413 | -0.406 | -0.524 | -0.81 | -0.296 | -0.888 | 2.36 | 1.58 | 1.57 | 2.52 | -1.04 | -0.228 | -0.135 | -0.62 | -0.697
TCTAGCAGGCCAGAGGGTCACTCCAGAGGTACGG | 0.669 | 0.586 | -1.43 | -1.75 | 0.69 | 1.08 | -0.334 | 1.92 | -0.787 | 1.89 | 2.59 | 2.1 | 1.86 | -0.234 | 1.97 | 1.38 | -0.258 | 0.403
CCGACTGGGGCAATGTTACCATAACGCACAGCCA | 3.67 | 2.99 | -0.638 | -0.759 | 0.142 | -0.771 | -0.41 | -0.456 | 0.0364 | 0.351 | -0.131 | 0.0448 | 0.359 | -0.0343 | -0.0938 | -0.53 | -0.342 | -0.569
CCTTACGGGTCACGAGGTGATAGCACGACGAGCG | 3.97 | 5.24 | 1.17 | 1.06 | 3.17 | 3.69 | -0.0631 | 5.02 | 0.649 | 4.27 | 3.52 | 5.58 | 5.46 | 1.66 | 6.44 | 3.48 | 0.888 | 1.15
TCTATTAGTTGATTAGGGTAACCGAAACAGCGGA | 2.12 | 1.19 | 1.29 | 1.26 | 0.518 | 0.646 | 0.346 | 0.855 | 1.41 | 0.609 | 0.423 | 0.525 | 0.53 | 1.03 | 0.666 | 1.61 | 0.861 | 0.517
CGAACCAGGTCAGAACAGGACAGTGAAGGATGAT | 3.56 | 3.58 | 0.325 | -0.243 | 1.16 | 1.66 | -0.119 | 1.4 | 0.21 | 3.05 | 2.14 | 2.84 | 3.33 | 0.868 | 2.06 | 3.69 | 0.812 | 0.276
CGAACTAGGTCTAGGACAGTGAATCTCCGCACGC | 2.28 | 1.58 | -0.66 | -0.934 | -0.583 | -0.626 | -0.327 | -0.766 | -0.883 | -0.221 | -0.234 | -0.33 | -0.233 | 0.104 | -0.217 | 0.316 | 0.0986 | -0.409
CGATCTAGGTCAGAACAGGACAGTGAAGGATGAT | 6.87 | 6.77 | 1.59 | 1.33 | 0.826 | 0.571 | -0.0995 | 1.13 | 0.466 | 2.66 | 1.97 | 2.2 | 2.89 | 0.851 | 0.982 | 3.36 | 0.505 | -0.107
ACTTACGTGTCAACGAGGTTATAGCACGCGTATA | 0.785 | 1.07 | 0.246 | 0.671 | 0.479 | 1.26 | 0.652 | 1.65 | 0.0685 | 1.2 | 1.17 | 1.44 | 1.18 | 0.532 | 1.38 | 1.99 | 0.476 | 0.875
